Publication PMC5913336, “True equilibrium measurement of transcription factor-DNA binding affinities using automated polarization microscopy”

Each sequence was assayed against Gsc (Drosophila melanogaster, UniProt P54366 267-356) (assay: FP; 33 mM phosphate pH 7.0, 90 mM NaCl, 0.01% Tween 20, 0.1 mM DTT, 0.5% agarose; room temperature). Details: tags: N-GST (pGEX-6P-1, kept); dsDNA, one strand shown.
Chain of Gsc (P54366 267-356): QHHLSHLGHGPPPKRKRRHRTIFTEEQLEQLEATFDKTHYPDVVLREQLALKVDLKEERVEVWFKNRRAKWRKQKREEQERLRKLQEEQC
In the case of AATTAATCCGGT, the binding signal is reported as 1.99 Kd / Kd of best base at the position.
AATTACTCCGAT was tested, and the binding signal was 24.4 Kd / Kd of best base at the position.
In the case of AGTTAATCCGAT, the binding signal is reported as 4.01 Kd / Kd of best base at the position.
In the case of GATTAATCCGAT, the binding signal is reported as 1.37 Kd / Kd of best base at the position.
In the case of ACTTAATCCGAT, the binding signal is reported as 10.4 Kd / Kd of best base at the position.
For AATGAATCCGAT, the binding signal was 42.9 Kd / Kd of best base at the position.
AATTAATCCTAT was tested, and the binding signal was 2.32 Kd / Kd of best base at the position.
For CATTAATCCGAT, the binding signal was 4.41 Kd / Kd of best base at the position.
AATTAATCCGAC was tested, and the binding signal was 1.04 Kd / Kd of best base at the position.
AATTAATCCGAA was tested, and the binding signal was 1.15 Kd / Kd of best base at the position.
For AATCAATCCGAT, the binding signal was 23.5 Kd / Kd of best base at the position.
For AATAAATCCGAT, the binding signal was 8.9 Kd / Kd of best base at the position.
For AAGTAATCCGAT, the binding signal was 4.46 Kd / Kd of best base at the position.
For AATTAACCCGAT, the binding signal was 13.1 Kd / Kd of best base at the position.
AAATAATCCGAT was tested, and the binding signal was 4.25 Kd / Kd of best base at the position.
For AATTAATCCCAT, the binding signal was 1.16 Kd / Kd of best base at the position.
In the case of AATTAATCAGAT, the binding signal is reported as 1.75 Kd / Kd of best base at the position.
In the case of AATTAATCTGAT, the binding signal is reported as 1.95 Kd / Kd of best base at the position.
For AATTGATCCGAT, the binding signal was 12.6 Kd / Kd of best base at the position.
With AATTATTCCGAT the binding signal was 24.5 Kd / Kd of best base at the position.
With AATTAATCCGTT the binding signal was 1.04 Kd / Kd of best base at the position.
For AATTCATCCGAT, the binding signal was 36.4 Kd / Kd of best base at the position.
With AATTAATCCAAT the binding signal was 1.29 Kd / Kd of best base at the position.
For AACTAATCCGAT, the binding signal was 2.52 Kd / Kd of best base at the position.
For AATTAATCCGCT, the binding signal was 3.18 Kd / Kd of best base at the position.
For AATTAATCCGAG, the binding signal was 1.56 Kd / Kd of best base at the position.
For AATTAATTCGAT, the binding signal was 3.3 Kd / Kd of best base at the position.
AATTTATCCGAT was tested, and the binding signal was 12.6 Kd / Kd of best base at the position.
In the case of AATTAAGCCGAT, the binding signal is reported as 4.74 Kd / Kd of best base at the position.
In the case of AATTAATCCGAT, the Kd is reported as roughly 3.8 nM.
AATTAATGCGAT was tested, and the binding signal was 9.37 Kd / Kd of best base at the position.
In the case of AATTAAACCGAT, the binding signal is reported as 9.22 Kd / Kd of best base at the position.
For AATTAATACGAT, the binding signal was 9.77 Kd / Kd of best base at the position.
For ATTTAATCCGAT, the binding signal was 3.67 Kd / Kd of best base at the position.
For TATTAATCCGAT, the binding signal was 2.48 Kd / Kd of best base at the position.
With AATTAGTCCGAT the binding signal was 10.6 Kd / Kd of best base at the position.

The sequences below were run against T1, Optix (Drosophila melanogaster, UniProt Q95RW8 139-229) in the same assay as above. Details: tags: N-GST (pGEX-6P-1, kept); dsDNA, one strand shown.
T1 sequence: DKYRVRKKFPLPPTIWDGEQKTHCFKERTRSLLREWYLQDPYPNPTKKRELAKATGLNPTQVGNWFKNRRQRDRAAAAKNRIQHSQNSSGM
For AGAGTGATAGCA, the binding signal was 5.73 Kd / Kd of best base at the position.
For AGAGTGATTGCT, the binding signal was 49 Kd / Kd of best base at the position.
In the case of AGAGTTATAGCT, the binding signal is reported as 25 Kd / Kd of best base at the position.
AAAGTGATAGCT was tested, and the binding signal was 1.14 Kd / Kd of best base at the position.
